In PubChem BioAssay (Tox21):
Where “and” joins values, the source holds several entries; their conditions need not be identical. Equal values may be shown once. Results filed as inconclusive are left out. A number with no mark means an inactive call. Calls of active or inactive are those of the source. Calls follow the shape of the full dose curve.

Test: qHTS assay to identify small molecule agonists of the endoplasmic reticulum stress response signaling pathway - cell viability counter screen (AID 1159517); also: nearly all actives have a fitted effect of over 50% in size
Details: ESRE-bla HeLa viability, CellTiter-Glo luminescence, 5 h; series mostly up to 61 µM; activity change, negative = cytotoxicity: at the top concentration
From the text: U.S. Tox21 Program National Center for Advancing Translational Sciences [NCATS] NIH Chemical Genomics Center [NCGC] U.S. Environmental Protection Agency [EPA] National Institutes of Environmental Health Sciences [NIEHS] National Toxicology Program [NTP] U.S. Food and Drug Administration [FDA] Tox21 Assay Overview: Endoplasmic Reticulum (ER) plays an important role in cellular signaling, protein folding/maturation, stress response, lipid biosynthesis, calcium storage and release etc. Under stress conditions, proteins in ER misfold or unfold, and leading to the expression of ER stress responsive genes. ER stress has been associated with a variety of pathophysiological conditions such as cancer, inflammation, neurodegenerative diseases, diabetes, ischemic heart disease etc. To identify the compounds that induce ER stress response, an ER stress reporter cell line, CellSensor ESRE-bla HeLa (Life Technologies, Carlsbad, CA) containing a beta-lactamase reporter gene under control of the Endoplasmic reticulum Stress Response Element (ESRE) was used to screen Tox21 10K compound library. The cytotoxicity of the Tox21 compound library against the ESRE-bla HeLa cell line was tested in parallel by measuring cell viability using the CellTiter-Glo assay in the same wells.
Tox21 Assay Protocol Summary: ESRE-bla HeLa cells were dispensed at 1,500 cells/6 uL of assay medium per well into black wall/clear-bottom 1536-well plates using a Multidrop Combi (ThermoFisher Scientific, Waltham, MA) dispenser. After the assay plates were incubated at 37 C and 5% CO2 for an overnight, 23 nL of compounds dissolved in DMSO, positive controls or DMSO only was transferred to the assay plate by a Pintool station (Kalypsys, San Diego, CA). The assay plates were incubated at 37 C and 5% CO2 for 5 hr. One uL of LiveBLAzer B/G FRET substrate (Life Technologies) was added using a FRD (Flying Reagent Dispenser, Aurora Discovery, San Diego, CA) and the plates were incubated at room temperature for 2 hr. Fluorescence intensity (405 nm excitation, 460 nm and 530 nm emissions) was measured using an Envision plate reader (PerkinElmer, Shelton, CT). For cytotoxicity, 4 ul/well of CellTiter-Glo reagent was added into the assay plates using an FRD. After 30 min incubation at room temperature, the luminescence intensity was measured using a ViewLux plate reader (PerkinElmer).
% is scaled to controls: 0 for no effect and ±100 for the full control effect; potency is read from the fitted curve at half-maximal effect.

SMILES	activity change, negative = cytotoxicity	Potency
Cc1cc(C(C)(C)C)cc(C)c1CC1=NCCN1	-1.83%	–
O=C1C(c2[nH]c3ccc(S(=O)(=O)O)cc3c2O)=Nc2ccc(S(=O)(=O)O)cc21	-20.9%	–
S=C([S-])NCCNC(=S)[S-].S=C([S-])NCCNC(=S)[S-].[Mn+2].[Zn+2]	3.5%	–
Cc1c(N)cccc1C(F)(F)F	3.03%	–
CCCCCCCCCCCCOC(=O)c1ccc(O)cc1	-16.2% [at 78.8 µM]	–
O=S(=O)(O)c1ccc(N=Nc2c(O)ccc3ccccc23)cc1	-26.6%	–
CCCCCCCCCCCCOCCOCCOCCOCCOCCOCCOCCOCCOCCO	-14.2%	–
Cl[Si](Cl)(c1ccccc1)c1ccccc1	-4.5% [at 78.8 µM]	–
CN(C)c1ccc(C(=C2C=CC(=[N+](C)C)C=C2)c2ccc(N(C)C)cc2)cc1	–	12.3 µM (active) and 9.52 µM (active)
COC(=O)C1=C(C)NC(C)=C(C(=O)OCCN2CCN(C(c3ccccc3)c3ccccc3)CC2)C1c1cccc([N+](=O)[O-])c1 (stereo not given)	4.43%	–
CC1(C)CCC[C@]2(C)[C@H]3CCO[C@]3(C)CC[C@@H]12	-31.5%	–
Cc1cc(C(C#N)c2ccc(Cl)cc2)c(Cl)cc1NC(=O)c1cc(I)cc(I)c1O (stereo not given)	-22.8%	–
Cc1cc(C)c(/C=C2\C(=O)Nc3ccccc32)[nH]1	-14.5%	–
Cc1c(C)c2c(c(C)c1OC(=O)c1cccnc1)CC[C@@](C)(CCC[C@H](C)CCC[C@H](C)CCCC(C)C)O2	10.1%	–
CC(C)(c1cc(Br)c(OCC(Br)CBr)c(Br)c1)c1cc(Br)c(OCC(Br)CBr)c(Br)c1 (stereo not given)	2.5%	–
CN(C)[C@@H](CCOc1cccc2ccccc12)c1ccccc1	-30%	–
Nc1ccc(NCCO)c([N+](=O)[O-])c1	-13.1%	–
CCOc1ccc2ccccc2c1C(=O)N[C@@H]1C(=O)N2[C@@H]1SC(C)(C)[C@@H]2C(=O)O	-1.15%	–
Cc1cccc(C(=O)O)c1O	10.4%	–
COc1ccc2c(c1)c(CC(=O)OC/C=C(\C)CC/C=C(\C)CCC=C(C)C)c(C)n2C(=O)c1ccc(Cl)cc1	-10.7%	–

SMILES	activity change, negative = cytotoxicity	Potency
Fc1ccc(C(c2ccc(F)cc2)N2CCNCC2)cc1	7.55%	–
C1CCC(SSC2CCCCC2)CC1	-22.9%	–
CN1CCN(Cc2cc(-c3ccc4[nH]c(=O)oc4c3)co2)[C@@H](c2ccc(F)cc2)C1	-8.01%	–
C[Si](Cl)(c1ccccc1)c1ccccc1	-21.7%	–
CC(C)=CCNc1ncnc2c1ncn2[C@@H]1O[C@H](CO)[C@@H](O)[C@H]1O	–	13.4 µM (active)
CC[C@H](C)COC(=O)/C=C/c1ccc(N=Cc2ccc(OC)cc2)cc1	1.58%	–
ClCCl	-9.87%	–
Cc1cc(-n2nc3ccc(Cl)cc3n2)c(O)c(C(C)(C)C)c1	-1.58%	–
CCCCCCC1CCCC(=O)O1 (stereo not given)	3.7%	–
CC(C(=O)O)c1ccc2c(c1)[nH]c1ccc(Cl)cc12 (stereo not given)	-11.4%	–
C=CC(=O)Nc1cc2c(Nc3ccc(F)c(Cl)c3)ncnc2cc1OCCCN1CCOCC1	–	16.9 µM (active)
CC(=O)OCC=C(C)C	7.99%	–
CCCCCCCCCCC[C@@H](C[C@@H]1OC(=O)[C@H]1CCCCCC)OC(=O)[C@H](CC(C)C)NC=O	-5.76%	–
COc1c(C)c2c(c(O)c1C/C=C(\C)CCC(=O)OCCN1CCOCC1)C(=O)OC2	-5.93%	–
C=C(C)c1cccc(C(=C)C)c1	9.87%	–
[Cl][Pt-2]([Cl])([Cl])[Cl]	-22.6% [at 78.8 µM]	–
C[C@@H](O)[C@H](N)C(=O)O	3.06% [at 28.5 µM]	–
COc1ccc(NC(=O)CC(C)=O)cc1	-4.78%	–
COc1cc(C)ccc1O	2.01%	–
Nc1nc2c(ncn2COCCO)c(=O)[nH]1	-3.14%	–
